High-throughput results deposited in PubChem BioAssay by National Center for Advancing Translational Sciences (NCATS).
DT40 TDP1 CPT: growth inhibition of DT40 Tdp1-/-;hTDP1 cells with camptothecin (screen for TDP1 inhibitors) | chicken DT40 Tdp1-/-;hTDP1 cells + 20 nM CPT, ATP luminescence, 48 h | Potency, µM (doses to about 46.2 µM), without a hit: top-dose activity change, negative = growth inhibition, actives largely listed as inhibitors | 12% of 420,000 active | AID 686979; further: nearly all actives have a fitted effect of over 55% in size
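Cell growth measured by CellTiter-Glo luminescence after a minimum 48 h, 37 C compound exposure with 20 nM CPT in Tdp1-knockout DT40 cells stably expressing hTDP1, seeded 400/well; qHTS titration format.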
Gal4-VP16 FLuc: counter-screen for ROR gamma inhibitors: Gal4-VP16 reporter | Drosophila S2 Gal4-VP16 UAS-luciferase, luminescence, 20 h | Potency, µM (doses to about 53.6 µM), without a hit: at the highest dose activity, negative = inhibition, hits mostly inhibitors | 3.5% of 310,000 active;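 further: Gal4-VP16 expression switched on by copper sulfate through the metallothionein promoter; nearly all actives have a fitted effect of over 50% in size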
TDP1 cell noCPT: qHTS for Inhibitors of human tyrosyl-DNA phosphodiesterase 1 (TDP1): qHTS in cells in absence of CPT | DT40 Tdp1-/- hTDP1 cells, no CPT, ATP luminescence, 48 h | Potency, µM (titrated, usually from 46.2 µM), inactives show top-dose activity change, negative = growth inhibition, hits mostly inhibitors | 15% of 420,000 active; further: nearly all actives have a fitted effect of over 55% in size
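A cellular qHTS used chicken DT40 cells lacking endogenous Tdp1 but carrying stably transfected human TDP1. Compounds were applied without camptothecin, and cell growth kinetics were judged by ATP-dependent luminescence after ≥48 hr.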
RORgamma inh: ROR gamma (mouse) transcription inhibition; P51450; Drosophila S2 Gal4-RORgamma UAS-luciferase reporter, 20 h; Potency, µM (doses to about 53.6 µM), for the others: at the top dose activity change, negative = inhibition, usual class: inhibitors; 5.4% of 310,000 active; further: nearly all actives have a fitted effect of over 60% in size
Target sequence (P51450 whole entry, looked up, the tested form may be a part): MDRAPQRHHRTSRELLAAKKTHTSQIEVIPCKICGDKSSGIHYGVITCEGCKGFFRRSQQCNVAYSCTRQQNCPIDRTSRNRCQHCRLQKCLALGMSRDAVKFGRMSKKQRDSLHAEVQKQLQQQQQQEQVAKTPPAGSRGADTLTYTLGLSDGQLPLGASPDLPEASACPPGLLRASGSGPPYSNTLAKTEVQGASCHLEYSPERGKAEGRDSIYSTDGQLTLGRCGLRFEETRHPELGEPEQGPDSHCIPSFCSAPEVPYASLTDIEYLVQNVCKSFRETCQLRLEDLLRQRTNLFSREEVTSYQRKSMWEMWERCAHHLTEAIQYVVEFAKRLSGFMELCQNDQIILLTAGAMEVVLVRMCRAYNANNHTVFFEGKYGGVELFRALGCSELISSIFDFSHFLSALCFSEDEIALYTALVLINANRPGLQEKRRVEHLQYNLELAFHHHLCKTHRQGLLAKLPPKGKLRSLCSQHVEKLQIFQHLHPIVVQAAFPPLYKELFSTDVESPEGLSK
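Luminescence from a UAS-regulated Photinus luciferase reporter in stably transfected Drosophila Schneider cells is measured; decreased signal marks ROR gamma inhibition. Fusion expression is induced by 700 uM copper sulfate for 20 hr.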
TDP1 block: TDP1 (human) enzyme inhibition; Q9NUW8; recombinant TDP1, AlphaScreen DNA substrate cleavage; Potency, µM (titrated, usually from 130 µM), for inactives: top-dose activity change, negative = inhibition, hits mostly inhibitors; 0.28% of 350,000 active; AID 485290; further: nearly all actives have a fitted effect of over 40% in size
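Recombinant E. coli-expressed Tdp1 (1 nM) preincubated with compound 15 min at RT, then 5'-biotin/3'-phosphotyrosine-FITC DNA substrate (15 nM) added for 5 min. AlphaScreen beads (10 ug/ml) added, 10 min RT; tyrosine-FITC cleavage read as signal loss.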
Starred values were filed as active, the others as inactive; ? = inconclusive; / = no result given; [ ] = another dose, or the depositor's remark. A selection: hits, their analogues and other compounds. The true share with any hit is near 19%. The call rests on the fitted dose curve; in most records, active means well fitted curve in the direction sought with a large enough effect; inconclusive means small, poorly fitted or top-dose-only effect, or another doubt; inactive means no such curve, though single readings can be large; an effect the other way counts as inactive or inconclusive. On the % scale 0 is the no-effect control and ±100 the full control effect; potency means the concentration at half of the fitted maximal effect.

SMILES	DT40 TDP1 CPT	Gal4-VP16 FLuc	TDP1 cell noCPT	RORgamma inh	TDP1 block
CCOC(=O)C1=C(C)NC2=C(C(=O)C(C(=O)OCC)C(c3ccco3)C2)C1c1ccccc1C (stereo not given)	20µM*	/	22µM*	/	/
CCc1ccc(-c2cnc3ccccc3n2)cc1NC(=O)CNC(=O)c1ccccc1	1%	0%	5%	17%	-3%
COc1ccc(-c2nc3scc(CCNC(=O)c4cc(OC)cc(OC)c4)n3n2)cc1	?	/	21µM*	/	1%
COc1cc(OC)cc(-c2c(-c3ccc(F)cc3)c3cc(-c4cnc(OC)nc4)ccc3n2C)c1	16µM*	/	13µM*	/	1%
CC(C)(C)OC(=O)N[C@@H](Cc1ccccc1)C(=O)N[C@@H](CO)[C@H](O)[C@@H]1C[C@@H]1C(=O)NC1CCCCC1	-18%	/	-18%	/	1%
O=C(NCc1ccncc1)[C@@H]1CCCN1C(=O)[C@H]1CCCN1C(=O)c1cccc2ccccc12	0%	/	-30%	/	/
COc1ccc(-c2nc(SCC(=O)NC3CCCC3)c(-c3ccc(F)cc3)[nH]2)cc1	?	/	?	/	8%
CN(CCc1ccccc1)C(=O)c1ccc(NC(=O)Cc2ccc(NC(=O)C3CCN(C(=O)CCc4ccccc4)CC3)cc2)cc1	15µM*	/	7.3µM*	/	/
Cc1cc(C)c(C)c(S(=O)(=O)Nc2ccc3cn[nH]c3c2)c1C	?	/	21µM*	/	0%
O=C(Cn1cnc2onc(-c3ccc(F)cc3)c2c1=O)Nc1cccc(C(F)(F)F)c1	23µM*	/	21µM*	/	2%
Cc1ccc(OCC(=O)NCc2cccs2)cc1	-13%	4%	-2%	25%	0%
O=C(O)C1(C(=O)O)CCC1.[NH2-].[NH2-].[Pt+2]	/	0%	/	6%	23%
COc1cccc(C2CC(=O)Nc3cc4c(cc32)OCO4)c1OC(C)C (stereo not given)	21µM*	/	?	/	0%
CCOC(=O)C1(Cc2cccc(OC)c2)CCN(Cc2ccc(C)s2)CC1	21µM*	-15%	18µM*	-5%	/
COc1ccc2cc(C(C)C(=O)Nc3cccc(S(=O)(=O)N(C)C)c3)ccc2c1 (stereo not given)	?	-5%	23µM*	?	/
CCN(CC)S(=O)(=O)c1ccc(N2CCCC2)c(NC(=O)Cc2cc(OC)c(OC)c(OC)c2)c1	-2%	-16%	-23%	22%	/
Cc1cccc(C)c1NC(=O)C1c2ccccc2OCC(=O)N1CCCN1CCOCC1 (stereo not given)	-22%	/	-14%	/	/
Nc1c(C(=O)c2ccccc2)sc(Nc2ccc(Cl)c(Cl)c2)c1C(=O)Nc1ccccc1	?	/	4.1µM*	/	9%
CCOC(=O)c1cc(-c2ccc(C)cc2)n(CCC(=O)N2CCN(c3ccccn3)CC2)c1C	23µM*	13%	23µM*	3%[10 µM]	-1%
CCOC(=O)N(O)c1ccc(C=Cc2ccccc2)cc1	12µM*	/	15µM*	/	/
CCOC(=O)CSc1nc2ccc(Nc3nc(N4CCOCC4)nc(N4CCOCC4)n3)cc2s1	?	-5%	21µM*	?	-5%
Cn1c(=N)n(CC(=O)c2cccs2)c2ccccc21	?	-3%	-22%	-34%	6%
c1ccc(Cc2cc[n+](Cc3ccccn3)cc2)cc1	21µM*	8%	9.2µM*	10%	4%
Cc1ccc(C)c(N2CCN(S(=O)(=O)c3ccc(-c4ccc(=O)[nH]n4)o3)CC2)c1	14%	-24%	-19%	?	-2%
O=C(Nc1ccccc1Cl)N1CCN(Cc2ccc3c(c2)OCO3)CC1	-3%	-3%	-25%	20%	0%
SMILES	DT40 TDP1 CPT	Gal4-VP16 FLuc	TDP1 cell noCPT	RORgamma inh	TDP1 block
O=C(C[C@@H]1CC[C@H](NC(=O)c2ccc3c(c2)OCO3)[C@@H](CO)O1)NCc1ccc(F)cc1	?	/	12µM*	/	/
CCn1cc([C@@H]2C[C@H]3CN(Cc4cccc(Cl)c4)C(=O)[C@]34CCCN24)c(C)n1	2%	4%	-12%	-14%	1%
Cc1nc2ccccc2cc1C(=O)N/N=C/c1cccs1	-1%	?	-20%	10µM*	1%
COc1ccc(-c2ccc(CNCCCSc3nnnn3C)o2)cc1Cl	?	/	?	/	-3%
COCC(=O)N1CCC2CC1c1c(-c3ccc(C(F)(F)F)cc3)cccc12 (stereo not given)	23µM*	/	?	/	/
c1nc(NCCc2cnc[nH]2)c2ccc(-c3ccc4c(c3)OCO4)cc2n1	/	/	/	/	7%
C=CCN1CCN(C(c2cccc(OC)c2OC)c2nnnn2CCC(C)C)CC1 (stereo not given)	26µM*	1%	23µM*	-1%	6%
CCOC(=O)c1c(Nc2ccc(C)cc2)nnc(-c2ccccc2)c1-c1ccccc1	?	/	18µM*	/	/
NNC(=S)NC1CC2CC1C1C=CCC21 (stereo not given)	9.2µM*	2.8µM*	?	0.45µM*	8%
COc1cccc(CNC23CC4CC(CC(C4)C2)C3)c1OCc1ccccc1	9.2µM*	4%	10µM*	2%	3%
CCOc1cccc(-c2cc(-c3n[nH]c(=S)n3CC)c3ccccc3n2)c1	-23%	?	?	0.13µM*	12%
COc1ccc([C@H]2CC(=O)C=C(c3ccc(SC)cc3)C2)cc1OC	9.2µM*	/	15µM*	/	4%
CCOc1cccc(/C=N/NC(=O)c2cc(C3CC3)[nH]n2)c1O	?	2.8µM*	23µM*	2.2µM*	0%
CN(N=Nc1cccc([N+](=O)[O-])c1)c1cccc([N+](=O)[O-])c1	-28%	-2%	5%	8%	2%
O=C(COC(=O)C1=COCCO1)NCc1ccc(Cl)cc1Cl	0%	/	-9%	/	/
COc1cc(-c2nc3sccn3c2Nc2c(C)cccc2C)ccc1O	?	/	?	/	7%
Cc1ccc(Cl)cc1-n1ncc2c(N3CCC(C)CC3)ncnc21	23µM*	/	9.2µM*	/	3%
